High-throughput results (PubChem)
Hits are enriched below; roughly 19% of the tested compounds scored in any of these assays.
TDP1 block = TDP1 (human) enzyme inhibition. Q9NUW8. recombinant TDP1, AlphaScreen DNA substrate cleavage. Potency, µM (series often up to 130 µM), for the others: at the top dose activity change, negative = inhibition, actives largely listed as inhibitors. actives 0.28% (n = 350,000); note: nearly all actives have a fitted effect of over 40% in size
Target sequence (Q9NUW8 whole entry, looked up): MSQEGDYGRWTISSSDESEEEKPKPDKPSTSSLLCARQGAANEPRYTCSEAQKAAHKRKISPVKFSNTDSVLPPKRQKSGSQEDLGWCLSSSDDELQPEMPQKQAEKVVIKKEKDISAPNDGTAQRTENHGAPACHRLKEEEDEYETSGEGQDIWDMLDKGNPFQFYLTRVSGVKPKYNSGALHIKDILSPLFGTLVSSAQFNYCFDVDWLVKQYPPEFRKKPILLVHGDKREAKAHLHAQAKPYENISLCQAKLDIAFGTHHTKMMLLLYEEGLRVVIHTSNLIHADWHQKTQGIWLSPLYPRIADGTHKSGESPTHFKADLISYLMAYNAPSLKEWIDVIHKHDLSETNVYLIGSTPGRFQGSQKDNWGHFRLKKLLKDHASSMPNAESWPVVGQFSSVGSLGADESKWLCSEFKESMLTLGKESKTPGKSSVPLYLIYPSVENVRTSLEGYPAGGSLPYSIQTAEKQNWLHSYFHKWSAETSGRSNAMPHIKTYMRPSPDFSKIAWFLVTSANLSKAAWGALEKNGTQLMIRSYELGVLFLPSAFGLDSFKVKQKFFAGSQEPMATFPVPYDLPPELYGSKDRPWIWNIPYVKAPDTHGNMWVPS
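Recombinant E. coli-expressed Tdp1 (1 nM) preincubated with compound 15 min at RT, then 5'-biotin/3'-phosphotyrosine-FITC DNA substrate (15 nM) added for 5 min. AlphaScreen beads (10 ug/ml) added, 10 min RT; tyrosine-FITC cleavage read as signal loss.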
RORg inh = blocks mouse ROR gamma transcriptional activity. P51450. Drosophila S2 Gal4-RORgamma UAS-luciferase reporter, 20 h. AID 2551. actives 5.4% (n = 310,000). Potency, µM (top dose mostly 53.6 µM), inactives show at the highest dose activity change, negative = inhibition, actives largely listed as inhibitors; note: nearly all actives have a fitted effect of over 60% in size
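Luminescence from a UAS-regulated Photinus luciferase reporter in stably transfected Drosophila Schneider cells is measured; decreased signal marks ROR gamma inhibition. Fusion expression is induced by 700 uM copper sulfate for 20 hr.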
DT40 TDP1 CPT = DT40-hTDP1 cell growth loss with CPT; chicken DT40 Tdp1-/-;hTDP1 cells + 20 nM CPT, ATP luminescence, 48 h; actives 12% (n = 420,000); Potency, µM (doses to about 46.2 µM), for the others: at the top dose activity change, negative = growth inhibition, most hits filed as inhibitors; note: nearly all actives have a fitted effect of over 55% in size
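Chicken DT40 Tdp1-/- cells complemented with human TDP1, 400 cells/well, exposed to compounds plus 20 nM camptothecin for at least 48 h at 37 C; viability read as ATP content by CellTiter-Glo luminescence.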
VP16 counter = inhibits Gal4-VP16 luciferase reporter, ROR gamma counter-screen; actives 3.5% (n = 310,000); Drosophila S2 Gal4-VP16 UAS-luciferase, luminescence, 20 h; Potency, µM (titrated, usually from 53.6 µM), for inactives: at the highest dose activity, negative = inhibition, most hits filed as inhibitors; AID 2546;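 note: Gal4-VP16 expression switched on by copper sulfate through the metallothionein promoter; nearly all actives have a fitted effect of over 50% in size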
DT40 TDP1 no CPT = qHTS for Inhibitors of human tyrosyl-DNA phosphodiesterase 1 (TDP1): qHTS in cells in absence of CPT | actives 15% (n = 420,000) | AID 686978, 2013 | DT40 Tdp1-/- hTDP1 cells, no CPT, ATP luminescence, 48 h | Potency, µM (series often up to 46.2 µM), for the others: at the top dose activity change, negative = growth inhibition, actives largely listed as inhibitors; note: nearly all actives have a fitted effect of over 55% in size
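Chicken DT40 Tdp1-/- cells stably complemented with human TDP1 were seeded at 400 cells/well with DMSO in place of 20 nM camptothecin. After compound pinning, cells grew at least 48 hr at 37 °C; viability read by CellTiter-Glo luminescence.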
* hit, by the source's call; ? = inconclusive; . = not tested or not shown; ! = not confirmed by another sample; [ ] = remark or other dose. Calls come from the whole dose curve; as a rule, active = well fitted curve in the direction sought with a large enough effect; inconclusive = small, poorly fitted or top-dose-only effect, or another doubt; inactive = no such curve, though single readings can be large; an effect the other way counts as inactive or inconclusive. % is set by controls: 0 for no effect and ±100 for the full control effect; potency is the fitted concentration of half-maximal effect.

SMILES	TDP1 block	RORg inh	DT40 TDP1 CPT	VP16 counter	DT40 TDP1 no CPT
CCn1c(=O)n(CC)c2cc(N3CCCC3)c(NC(=O)Nc3cc(C)cc(C)c3)cc21	5%	.	21µM*	.	18µM*
COC1=CC(=O)C(O)=C/C1=C\C=C\c1ccccc1	18%[56.1 µM]	-95%	2.6µM*	13µM*	4.6µM*
Cc1ccc(CNC(=O)C2CC(c3ccc(C(F)(F)F)cc3)=NO2)o1 (stereo unspecified)	-7%	2%	12µM*	-5%	7.3µM*
CC(C)CSc1nc2c(=O)[nH][nH]c(=O)c2n1Cc1ccccc1	-8%	?	1%	-5%	5%
C[C@@H](NC(=O)c1nc[nH]c1C(=O)N[C@@H](CCCCNC(=O)OC(C)(C)C)C(=O)OC(C)(C)C)c1ccccc1	8%	15%	?	-11%	-94%
COC(=O)C1=C(C)NC(C)=C(C(=O)OC)C1C(=O)OCC(=O)c1ccc(F)cc1	0%	-34%	24%	12%	0%
Cc1cccc2cc(C#N)c(NCCNC(=S)NCCCN3CCOCC3)nc12	-3%	4µM*	?	-2%[0.365 µM]	?
CCCCn1nnnc1C(c1ccccc1)N1CCN(CCN2CCOCC2)CC1 (stereo unspecified)	.	.	2%	.	-14%
O=C(Nc1cccc(Cl)c1N1CCCC1)c1cccc(-c2cc3ccccc3oc2=O)c1	4%	35%	18µM*	16%	?
Cc1nc(C(=O)NCCC(C)C)sc1C1(C)CC(c2ccccc2)=NO1 (stereo unspecified)	4%	-5%	-23%	1%	-28%
C[C@H](CO)N1C[C@H](C)[C@@H](CN(C)Cc2ccncc2)Oc2c(NS(=O)(=O)c3cccs3)cccc2C1=O	0%	.	-22%	.	-9%
CC(=O)Oc1ccc(Oc2ccc(-c3noc(C)n3)cc2)cc1	5%	23%	21µM*	-5%	12µM*
O=C(N/N=C/c1cccc([N+](=O)[O-])c1O)C(O)(c1ccccc1)c1ccccc1	5%	0.71µM*	?	1.3µM*	26µM*
COc1ccc(N2CCN(C(=O)c3cn(C)c4ccc(S(=O)(=O)N(C)C5CCCCC5)cc4c3=O)CC2)cc1	0%	.	-5%	.	-4%
COc1ccc(-c2nnc3n2C(C)(C)Cc2cc(OC)c(OC)cc2-3)cc1	2%	25%	.	-4%	.
CCOCCCNC(=O)c1cc(Cl)c(NC(=O)C2=C(C)OCCS2)cc1OC	.	11%	?	6%	12µM*
Cc1ccc(N2C(=O)C3C(C2=O)C2C=CC3C23CC3)cc1 (stereo unspecified)	1%	-12%	-1%	-7%	?
COc1ccc(CNCCCn2cnc3c(SC)ncnc32)cc1	.	.	7%	.	4%
CN(N=Cc1ccccc1)C(=S)Nc1ccccc1	.	.	-76%	.	12µM*
CC1=C(C(=O)OCc2ccccc2)C(c2ccccc2OC(F)F)NC(=O)N1 (stereo unspecified)	6%	8%	29µM*	-4%	?
Cc1occc1C(=O)Nc1ccc(S(N)(=O)=O)cc1	-5%	7%	23µM*	6%	?
O=C(COc1ccc2ccccc2c1)NC1CC(=O)N(c2ccc(F)cc2)C1 (stereo unspecified)	0%	.	?	.	?
CN(C)CCN(C)C1CN(CCc2ccccc2)S(=O)(=O)C1 (stereo unspecified)	.	.	-11%	.	-8%
CCCc1c(C(=O)N/N=C(\C)c2cc(C)sc2C)nnn1-c1nonc1N	.	.	?	.	18µM*
O=C(CCCc1ccccc1)NCCS(=O)(=O)N1CCN(c2ccccc2F)CC1	-4%	.	?	.	18µM*
SMILES	TDP1 block	RORg inh	DT40 TDP1 CPT	VP16 counter	DT40 TDP1 no CPT
COc1ccc(NC(=O)COC(=O)COc2cccc(Br)c2)cc1OC	3%	1%	2%	3%	5%
Cc1cc(C(F)(F)F)nn1Cc1ccc(C(=O)NCc2ccco2)o1	7%	10µM*	16µM*	?	13µM*
C#CCOCCOCCOCCNc1nc(N2CCN(C(=O)Cn3cc(CCO)nn3)CC2)nc(N2CCN(C(=O)[C@H](C)n3cc(CCCN=C(N)N)nn3)CC2)n1	.	.	0%	.	2%
Cc1ccc(NC(=O)Cn2c(=O)n(Cc3ccc4c(c3)OCO4)c(=O)c3ccc(C(=O)NC4CCCCC4)cc32)c(C)c1	-2%	.	2.1µM*	.	?
Cc1cc(C)nc(SC(C)C(=O)Nc2ccc(S(N)(=O)=O)cc2)n1 (stereo unspecified)	0%	-3%	-28%	3%	-11%
Cc1cccc(NC(=O)C2CC(=O)n3ncnc3N2)c1 (stereo unspecified)	.	1%	5%	-10%	9%
COc1ccc(S(=O)(=O)NCCC(=O)NC2CCCCC2C)cc1[N+](=O)[O-] (stereo unspecified)	18µM*	.	-18%	.	-44%
O=C(O)c1ccc(NCCC2=CCCCC2)c([N+](=O)[O-])c1	6%	0%	4%	6%	0%
CC(C)(C)N(Cc1ccccc1)C(=O)c1cccs1	5%	32%	?	-5%	?
COc1ccc(C(=O)Nn2c(SCC(=O)NC3CCCCC3)nc3ccccc3c2=O)cc1	5%	?	2%	13µM*	-15%
O=[N+]([O-])c1cc(C(F)(F)F)ccc1N1CCN(CCO)CC1	-1%	10%	-2%	-1%	-14%
FC(F)(F)c1cccc(-c2cncc(N3CCN(CCN4CCCC4)CC3)n2)c1	.	.	23µM*	.	16µM*
COc1ccc(-n2nc(C(=O)NCC(=O)NCc3ccco3)c3ccccc3c2=O)c(OC)c1	5%	27%	-19%	-2%	-14%
CCn1cnc2cc(NCc3ccc(N(C)C)cc3)ccc21	11%	-17%	15µM*	-4%[10 µM]	18µM*
COc1ccc(NC(=O)c2ccc3[nH]c(C)c(C)c3c2)c(OC)c1	.	20%	23µM*	3%	18µM*
Cc1ccc(S(=O)(=O)CCNC(=O)Cc2ccc(Cl)cc2)cc1	0%	16%	24%	-8%	-14%
Cc1oc(-c2ccc(Cl)cc2)nc1CN1CCC(C(=O)NCC2CCCO2)CC1 (stereo unspecified)	4%	-17%	-9%	0%	-1%
O=C(CSCc1ccc(F)cc1)N1CCN(c2ccc(F)cc2)CC1	1%	?	?	8%	13µM*
CCN(CC)C(=O)C1=C(C)N(Cc2ccc(F)cc2)C(=O)C(CC(=O)NCc2cccs2)C1 (stereo unspecified)	.	.	-6%	.	-8%
COCCCOc1cc(NCc2ccccc2)c2ncn(C(C)C)c2c1	11%	.	3%	.	-18%
Nc1ccccc1Nc1cccc(C(F)(F)F)c1	6%	-4%	9%	27%	?
Cc1cccc(C)c1-n1ncc(C(=O)NCCN2CCOCC2)c1C1CCN(C(=O)OC(C)(C)C)CC1	2%	.	-30%	.	-9%
O=C1OC(c2ccc3c(c2)OCO3)=N/C1=C\c1ccc(C(=O)O)cc1	.	10%	-18%	-9%	-7%
Cc1ccccc1OCC(=O)Nc1ccc2nc(SCc3ccccc3)sc2c1	3%	.	-13%	.	4%
